Screening data as filed in PubChem.
In the library only some 9.2% were active in any assay of this set; here they are far more common.
FLuc counter: counter-screen for miR-21 project: firefly luciferase inhibitors or activators. P08659. purified FLuc, Km substrates, luminescence inhibition. Potency, µM (top dose mostly 57.5 µM), without a hit: at the top dose activity change, negative = inhibition, most hits filed as inhibitors. 360,000 compounds, 6.9% hits;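 also: plate controls were vehicle for no effect and reference inhibitor for full effect; nearly all actives have a fitted effect of over 55% in size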
Target sequence (P08659 whole entry, looked up): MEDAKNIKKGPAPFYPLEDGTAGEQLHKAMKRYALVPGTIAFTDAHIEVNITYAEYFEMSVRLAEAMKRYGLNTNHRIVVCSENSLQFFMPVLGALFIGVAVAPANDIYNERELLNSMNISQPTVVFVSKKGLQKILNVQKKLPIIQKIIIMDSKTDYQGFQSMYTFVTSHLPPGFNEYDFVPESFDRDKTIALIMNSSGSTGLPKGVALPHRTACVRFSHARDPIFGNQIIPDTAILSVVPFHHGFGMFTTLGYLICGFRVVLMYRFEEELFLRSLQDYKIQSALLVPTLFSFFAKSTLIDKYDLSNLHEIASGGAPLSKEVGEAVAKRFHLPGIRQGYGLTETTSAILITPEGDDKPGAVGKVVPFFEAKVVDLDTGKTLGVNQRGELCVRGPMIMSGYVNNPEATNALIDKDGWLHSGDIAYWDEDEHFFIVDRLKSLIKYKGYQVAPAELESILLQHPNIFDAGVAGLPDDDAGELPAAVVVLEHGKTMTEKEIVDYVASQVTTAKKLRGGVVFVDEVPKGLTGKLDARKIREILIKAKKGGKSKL
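Purified P. pyralis luciferase (10nM final) with 10uM D-luciferin and 10uM ATP (Km levels) in 50mM Tris acetate pH 7.5, 10mM Mg acetate, 0.01% Tween-20, 0.05% BSA; qHTS 6-point titration, ~60 µM downward; luminescence read.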
ELG1 repair inh: ELG1-dependent DNA repair inhibition. HEK293T ELG1-luciferase reporter, luminescence, 16 h; DNA damage induced by 5-fluorouridine. Potency, µM (titrated, usually from 46.1 µM), for inactives: top-dose activity change, negative = inhibition, actives largely listed as inhibitors. 330,000 compounds, 2.3% hits. AID 504467; also: % is scaled to controls: 0 for no effect and ±100 for the full control effect; nearly all actives have a fitted effect of over 55% in size
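Reporter activity after DNA damage by 5-fluorouridine is monitored. Compound-treated cells incubate 16 hr at 37 °C, then ONE-Glo is added for 30 min before luminescence reading.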
ELG1 genotoxic: genotoxicity induction in ELG1-luciferase HEK293T cells; 330,000 compounds, 1.3% hits; HEK293T ELG1-luciferase reporter, luminescence, 16 h; Potency, µM (doses to about 46 µM), for the others: at the highest dose activity change, positive = activation, most hits filed as activators; AID 504466; also: % of control where 0% means no effect; nearly all actives have a fitted effect of over 60% in size
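DMSO vehicle served as control against compound-treated ELG1-luciferase HEK293T cells; exposure lasted 16 hr at 37 °C and 5% CO2, followed by ONE-Glo luminescence detection after 30 min.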
Rab9 prom act: Rab9 promoter activation; AID 485297; Potency, µM (top dose mostly 9.22 µM), for inactives: at the top dose activation, negative = inhibition, most hits filed as activators; Huh7 Rab9 promoter-luciferase reporter, luminescence, 24 h; 320,000 compounds, 2.8% hits; also: % of control where 0% means no effect; nearly all actives have a fitted effect of over 60% in size
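Cell-based reporter: Huh7 stable for Rab9 promoter-driven luciferase, plated in reduced-serum medium with 10% FBS at 1500 cells/well, compound-treated 24 h at 37 °C, luminescence read after 10 min reagent.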
NPC1 promoter act: activates the NPC1 promoter; Huh7 NPC1 promoter luciferase reporter, 24 h; Potency, µM (top dose mostly 9.22 µM), for inactives: top-dose activation, usual class: activators; 320,000 compounds, 2.4% hits; AID 485313; also: % of control where 0% means no effect; nearly all actives have a fitted effect of over 60% in size
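Huh7 cells stably carrying NPC1 promoter–luciferase, plated in Opti-MEM with 10% FBS for 2 h, were exposed to compound in DMSO for 24 h at 37 °C; luciferase reagent was added for 10 min and luminescence read.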
SMN2 splice enh: SMN2 splice variant enhancement; HEK293 SMN2-luciferase splicing reporter, luminescence, 30-36 h; Potency, µM (titrated, usually from 46.1 µM), for inactives: top-dose activity change, positive = activation, hits mostly activators; AID 1458; 210,000 compounds, 2.8% hits; also: % of control where 0% means no effect; nearly all actives have a fitted effect of over 55% in size
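HEK293 cells carry an SMN2 minigene-luciferase reporter in which exon 7 inclusion puts luciferase in frame. Cells were seeded at 2000 cells/well, attached for 10-12 hours, then exposed to compounds for 30-36 hours at 37C before ONE-Glo luminescence.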
* marks the source's active call; other numbers are inactive results; u = inconclusive; x = no result given. Calls follow the shape of the dose curve; as a rule, active = well fitted curve in the direction sought with a large enough effect; inconclusive = small, poorly fitted or top-dose-only effect, or another doubt; inactive = no such curve, though single readings can be large; an effect the other way counts as inactive or inconclusive. Potency is read from the fitted curve at half-maximal effect.

SMILES	FLuc counter	ELG1 repair inh	ELG1 genotoxic	Rab9 prom act	NPC1 promoter act	SMN2 splice enh
COCCNC(=O)c1cc(-c2cccnc2)nc2ccc(Br)cc12	u	-3%	0%	4%	0%	9%
C[C@@]12CCC[C@H]1C1CC[C@H]3C[C@H](O)CC[C@]3(C)C1CC2 (stereo partly specified)	x	x	x	x	x	-3%
Cc1ccc2nc(NC(=O)c3ccc(-c4nc5ccccc5s4)s3)sc2c1	13µM*	u	16µM*	-4%	-2%	15%
CCCc1c(C(=O)N/N=C(\C)CCc2ccccc2)nnn1-c1nonc1N	-1%	6%	1%	-1%	-1%	x
Cc1ccc(-n2c(=O)c3c4c(sc3n(CC(=O)Nc3ccccc3C)c2=O)CCCCC4)cc1C	-5%	x	x	x	x	12%
CCc1ccc(C(=O)NNC(=O)CN2C(=O)NC3(CCCC3)C2=O)cc1	15µM*	14%	5%	0%	-4%	x
Cc1cccc(/C(N)=N/OC(=O)CCc2ccccc2)c1	21µM*	u	13%	u	19%	x
CCOC(=O)c1ccc(-n2c(N)c(C(=O)OC)c3nc4ccccc4nc32)cc1	3%	x	x	x	x	x
CCOc1ccc(CNC(=O)C2CCN(C(=O)N3CC(CC)Oc4ccc(C)cc43)CC2)cc1OC (stereo unspecified)	5%	x	x	x	x	x
CNC(=O)/C(C#N)=C/c1ccc(-c2nc3ccccc3s2)o1	u	u	u	1.4µM*	2.8µM*	x
O=C(Nc1ccc(Nc2ccccc2)cc1)c1cccc(F)c1	13µM*	u	u	4.5µM*	u	x
CN(C)CCCNC(=O)C(=O)Nc1cc2c3c(c1)CCC(=O)N3CCC2	2%	26%	16%	1%	-2%	x
CC1CCCCC1NC(=O)/C(C#N)=C/c1ccccc1F (stereo unspecified)	u	26µM*	-10%	1%	-2%	-2%
Cc1ccc(NC(=S)N2CCC(c3ccccc3)C2)c(Cl)c1 (stereo unspecified)	1.5µM*	u	2.3µM*	0.28µM*	0.5µM*	11µM*
Cn1ccsc1=NC(=O)c1ccccc1F	-1%	u	-9%	21%	4%	3%
COC(=O)c1ccccc1	x	x	x	x	x	-5%
Cn1cnnc1SCC(=O)Nc1ccc2nc(SCc3cccc4ccccc34)sc2c1	-4%	-19%	-9%	0%	1%	-21%
CCOc1ccc(CCNC(=O)COC(=O)c2nn(C)c(=O)c3ccccc23)cc1OCC	1%	0%	2%	-3%	-4%	x
COc1ccccc1CNC(=O)c1ccc(N2CCCC2)c(NC(=O)NCc2ccc(C)cc2)c1	0%	x	x	x	x	x
c1ccc(-c2csc(Nc3ccc4c(c3)OCCO4)n2)cc1	0.54µM*	x	x	x	x	4µM*
COc1ccc(OCc2n[nH]c(=S)n2-c2ccc(C)cc2)cc1	-16%	-2%	3%	-3%	-6%	-21%
COc1ccccc1NC(CC(=O)c1ccccc1)C(=O)OCC(=O)c1ccc(C)cc1 (stereo unspecified)	3.4µM*	u	2.3µM*	26%	10%	8.9µM*
CCn1nnc(NC(=O)c2ccc(C(C)(C)C)cc2)n1	3.4µM*	u	u	1.3µM*	2.2µM*	x
O=C(O)COc1ccc(/C=C/C(=O)c2ccc3ccccc3c2)cc1	0.95µM*	0%	8%	14%	3%	x
CC(=O)Nc1cccc(C(=O)NCc2ccc3c(c2)CCN3C(C)=O)c1	-8%	x	x	x	x	x
C#CCOCCOCCOCCNc1nc(N2CCN(C(=O)CCCCCCCCCCNC(=O)[C@H](CCCCN)n3cc(C)nn3)CC2)nc(N2CCN(C(=O)CCCCCCCCCCNC(=O)[C@@H]([C@H](C)O)n3cc(C)nn3)CC2)n1	0%	14µM*	1%	-2%	1%	x
